# In the supplement of paper PMC9794691:
# Test system: PC9
# Experiment: area under confluence curve of osimertinib + compound combination regimen (DTP regrowth); compare to osimertinib-only DTP control AUC of the same experiment (AUC (confluence x time, arbitrary))
# Protocol: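 compare to osimertinib-only DTP control AUC of the same experiment; Long-term drug-tolerant persister (DTP) screen in EGFR-mutant NSCLC cell lines in 48-well plates. The test compound was given at one fixed dose with osimertinib, either upfront (from day 0 to the DTP stage at 10-21 days, then drug-free medium) or sequentially (osimertinib alone to the DTP stage, then the test compound). IncuCyte confluence was tracked until osimertinib-only controls regrew, and AUC was computed in Prism. AUC scale depends on experiment duration, so each row carries the same-experiment osimertinib-only DTP and DMSO control AUCs; combination activity = control minus combo AUC. Osimertinib dose not stated.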
# [1] = test compound dose 300 nM, dosing schedule: sequential, osimertinib-only DTP control AUC in same experiment: 12535, DMSO control AUC in same experiment: 43316
# [2] = test compound dose 300 nM, dosing schedule: upfront, osimertinib-only DTP control AUC in same experiment: 15354, DMSO control AUC in same experiment: 43316
# [3] = test compound dose 300 nM, dosing schedule: sequential, osimertinib-only DTP control AUC in same experiment: 29087, DMSO control AUC in same experiment: 30008
# [4] = test compound dose 300 nM, dosing schedule: upfront, osimertinib-only DTP control AUC in same experiment: 34430, DMSO control AUC in same experiment: 30008
structure (smiles),measurement,setting,value
Cn1cc(CNCC2CCN(c3ncc(C(=O)NO)cn3)CC2)c2ccccc21 [Quisinostat] + C=CC(=O)Nc1cc(Nc2nccc(-c3cn(C)c4ccccc34)n2)c(OC)cc1N(C)CCN(C)C [osimertinib],area under confluence curve,"test compound dose 10 nM, dosing schedule: sequential, osimertinib-only DTP control AUC in same experiment: 10175, DMSO control AUC in same experiment: 27958",2060
same,area under confluence curve,"test compound dose 10 nM, dosing schedule: sequential, osimertinib-only DTP control AUC in same experiment: 13992, DMSO control AUC in same experiment: 30002",4770
same,area under confluence curve,"test compound dose 10 nM, dosing schedule: sequential, osimertinib-only DTP control AUC in same experiment: 14708, DMSO control AUC in same experiment: 21341",2700
same,area under confluence curve,"test compound dose 10 nM, dosing schedule: upfront, osimertinib-only DTP control AUC in same experiment: 16134, DMSO control AUC in same experiment: 27958",1380
same,area under confluence curve,"test compound dose 10 nM, dosing schedule: upfront, osimertinib-only DTP control AUC in same experiment: 21313, DMSO control AUC in same experiment: 21341",6010
same,area under confluence curve,"test compound dose 10 nM, dosing schedule: upfront, osimertinib-only DTP control AUC in same experiment: 22377, DMSO control AUC in same experiment: 30002",4720
CNC(=O)c1cccc(-c2ccc3c(N4CCOC[C@@H]4C)nc(N4CCOC[C@@H]4C)nc3n2)c1 + C=CC(=O)Nc1cc(Nc2nccc(-c3cn(C)c4ccccc34)n2)c(OC)cc1N(C)CCN(C)C [osimertinib],area under confluence curve,"test compound dose 100 nM, dosing schedule: sequential, osimertinib-only DTP control AUC in same experiment: 13052, DMSO control AUC in same experiment: 28334",6580
same,area under confluence curve,"test compound dose 100 nM, dosing schedule: upfront, osimertinib-only DTP control AUC in same experiment: 17920, DMSO control AUC in same experiment: 28334",14800
NC1(C(=O)N[C@@H](CCO)c2ccc(Cl)cc2)CCN(c2nc[nH]c3nccc2-3)CC1 [Capivasertib] + C=CC(=O)Nc1cc(Nc2nccc(-c3cn(C)c4ccccc34)n2)c(OC)cc1N(C)CCN(C)C [osimertinib],area under confluence curve,"test compound dose 300 nM, dosing schedule: sequential, osimertinib-only DTP control AUC in same experiment: 3562, DMSO control AUC in same experiment: 31840",1390
same,area under confluence curve,"test compound dose 300 nM, dosing schedule: sequential, osimertinib-only DTP control AUC in same experiment: 10725, DMSO control AUC in same experiment: 30578",2030
same,area under confluence curve,[1],2150
same,area under confluence curve,"test compound dose 300 nM, dosing schedule: upfront, osimertinib-only DTP control AUC in same experiment: 10245, DMSO control AUC in same experiment: 30578",9240
same,area under confluence curve,[2],14600
same,area under confluence curve,"test compound dose 300 nM, dosing schedule: upfront, osimertinib-only DTP control AUC in same experiment: 19015, DMSO control AUC in same experiment: 31840",13200
Nc1nc(Nc2ccc3c(c2)CCC(N2CCCC2)CC3)nn1-c1cc2c(nn1)-c1ccccc1CCC2 (stereo not given) + C=CC(=O)Nc1cc(Nc2nccc(-c3cn(C)c4ccccc34)n2)c(OC)cc1N(C)CCN(C)C [osimertinib],area under confluence curve,"test compound dose 300 nM, dosing schedule: sequential, osimertinib-only DTP control AUC in same experiment: 11273, DMSO control AUC in same experiment: 20197",6530
same,area under confluence curve,[3],12100
same,area under confluence curve,"test compound dose 300 nM, dosing schedule: upfront, osimertinib-only DTP control AUC in same experiment: 13449, DMSO control AUC in same experiment: 20197",7530
same,area under confluence curve,[4],11700
Cc1c[nH]c2nc(Nc3ccc(N4CCN(C)CC4)c(F)c3)nc(-c3cccc(CC#N)c3)c12 + C=CC(=O)Nc1cc(Nc2nccc(-c3cn(C)c4ccccc34)n2)c(OC)cc1N(C)CCN(C)C [osimertinib],area under confluence curve,[1],1010
same,area under confluence curve,"test compound dose 300 nM, dosing schedule: sequential, osimertinib-only DTP control AUC in same experiment: 15163, DMSO control AUC in same experiment: 28684",4860
same,area under confluence curve,[3],25200
same,area under confluence curve,[2],3200
same,area under confluence curve,"test compound dose 300 nM, dosing schedule: upfront, osimertinib-only DTP control AUC in same experiment: 21337, DMSO control AUC in same experiment: 28684",6800
same,area under confluence curve,[4],25900
CCn1cc(-c2cccc(C(F)(F)F)c2)c2sc(C(=N)NC3CCS(=O)(=O)CC3)cc2c1=O + C=CC(=O)Nc1cc(Nc2nccc(-c3cn(C)c4ccccc34)n2)c(OC)cc1N(C)CCN(C)C [osimertinib],area under confluence curve,"test compound dose 1000 nM, dosing schedule: sequential, osimertinib-only DTP control AUC in same experiment: 4730, DMSO control AUC in same experiment: 72888",4010
same,area under confluence curve,"test compound dose 1000 nM, dosing schedule: upfront, osimertinib-only DTP control AUC in same experiment: 8775, DMSO control AUC in same experiment: 72888",6420
COc1cc(CCc2cc(NC(=O)c3ccc(N4CC(C)NC(C)C4)cc3)n[nH]2)cc(OC)c1 (stereo not given) + C=CC(=O)Nc1cc(Nc2nccc(-c3cn(C)c4ccccc34)n2)c(OC)cc1N(C)CCN(C)C [osimertinib],area under confluence curve,"test compound dose 1000 nM, dosing schedule: sequential, osimertinib-only DTP control AUC in same experiment: 9508, DMSO control AUC in same experiment: 26668",4800
same,area under confluence curve,"test compound dose 1000 nM, dosing schedule: sequential, osimertinib-only DTP control AUC in same experiment: 10968, DMSO control AUC in same experiment: 21594",7160
same,area under confluence curve,"test compound dose 1000 nM, dosing schedule: upfront, osimertinib-only DTP control AUC in same experiment: 11298, DMSO control AUC in same experiment: 26668",2090
same,area under confluence curve,"test compound dose 1000 nM, dosing schedule: upfront, osimertinib-only DTP control AUC in same experiment: 17834, DMSO control AUC in same experiment: 21594",6660
CN(C)C/C=C/C(=O)Nc1ccc(C(=O)Nc2cccc(Nc3ncc(Cl)c(-c4c[nH]c5ccccc45)n3)c2)cc1 + C=CC(=O)Nc1cc(Nc2nccc(-c3cn(C)c4ccccc34)n2)c(OC)cc1N(C)CCN(C)C [osimertinib],area under confluence curve,"test compound dose 1000 nM, dosing schedule: sequential, osimertinib-only DTP control AUC in same experiment: 11414, DMSO control AUC in same experiment: 31219",12600
same,area under confluence curve,"test compound dose 1000 nM, dosing schedule: upfront, osimertinib-only DTP control AUC in same experiment: 18848, DMSO control AUC in same experiment: 31219",21300
C[C@@H](c1ccc2nccn2c1)n1nnc2ncc(-c3cnn(C)c3)nc21 [Savolitinib] + C=CC(=O)Nc1cc(Nc2nccc(-c3cn(C)c4ccccc34)n2)c(OC)cc1N(C)CCN(C)C [osimertinib],area under confluence curve,"test compound dose 1000 nM, dosing schedule: sequential, osimertinib-only DTP control AUC in same experiment: 12535, DMSO control AUC in same experiment: 43316",7800
same,area under confluence curve,"test compound dose 1000 nM, dosing schedule: upfront, osimertinib-only DTP control AUC in same experiment: 15354, DMSO control AUC in same experiment: 43316",11900
Cc1cccc(-c2[nH]c(C(C)(C)C)nc2-c2ccc3nccnc3c2)n1 + C=CC(=O)Nc1cc(Nc2nccc(-c3cn(C)c4ccccc34)n2)c(OC)cc1N(C)CCN(C)C [osimertinib],area under confluence curve,"test compound dose 1000 nM, dosing schedule: sequential, osimertinib-only DTP control AUC in same experiment: 13130, DMSO control AUC in same experiment: 20567",13600
same,area under confluence curve,"test compound dose 1000 nM, dosing schedule: sequential, osimertinib-only DTP control AUC in same experiment: 15001, DMSO control AUC in same experiment: 22064",14500
same,area under confluence curve,"test compound dose 1000 nM, dosing schedule: upfront, osimertinib-only DTP control AUC in same experiment: 18577, DMSO control AUC in same experiment: 20567",20300
same,area under confluence curve,"test compound dose 1000 nM, dosing schedule: upfront, osimertinib-only DTP control AUC in same experiment: 24924, DMSO control AUC in same experiment: 22064",25300
CS(=O)(=O)CCNCc1ccc(-c2ccc3ncnc(Nc4ccc(OCc5cccc(F)c5)c(Cl)c4)c3c2)o1 [Lapatinib] + C=CC(=O)Nc1cc(Nc2nccc(-c3cn(C)c4ccccc34)n2)c(OC)cc1N(C)CCN(C)C [osimertinib],area under confluence curve,"test compound dose 1000 nM, dosing schedule: sequential, osimertinib-only DTP control AUC in same experiment: 16279, DMSO control AUC in same experiment: 29345",21600
same,area under confluence curve,"test compound dose 1000 nM, dosing schedule: upfront, osimertinib-only DTP control AUC in same experiment: 19769, DMSO control AUC in same experiment: 29345",18300
